Shown are actives, neighbours in structure and some others; about 13% of the full set was active somewhere.
MARV entry inh – Marburg virus entry inhibition. Marburg virus pseudotyped entry inhibition, cell reporter. Potency, µM (titrated, usually from 37.8 µM), without a hit: at the top dose activity change, negative = inhibition, usual class: inhibitors. actives 1.8% (n = 300,000); calls by dose curve; tested in HEK293 cells; also: potency is read from the fitted curve at half-maximal effect; % is scaled to controls: 0 for no effect and ±100 for the full control effect
Shiga inhibitor – inhibitors of Shiga toxin in Vero cells; actives 9.2% (n = 290,000); Vero cells, Shiga toxin protein synthesis inhibition reporter; inhibition, % at 38.7 µM; in the data active = inhibition mostly above about 28%, no sharp cut-off; inactive = mostly below about 43%; also: 0% is about no effect
CHX counter – counter-screen for Shiga toxin inhibitors: cycloheximide protein synthesis inhibition; actives 12% (n = 300,000); cell reporter, cycloheximide protein synthesis inhibition counterscreen; max response, %; in the data active = max response mostly above about 13%, no sharp cut-off; inactive = mostly below about 14%; also: read at 38.3 µM for the half of the compounds with a filed dose; 0% is about no effect
FMDV inh – antivirals against foot and mouth disease virus; FMDV antiviral cell-based qHTS; Potency, µM (top dose mostly 57.9 µM), without a hit: at the highest dose activity change, negative = inhibition, actives largely listed as inhibitors; actives 1.2% (n = 410,000); calls by dose curve; tested in HEK293T cells; also: read-out not given here; potency is read from the fitted curve at half-maximal effect; % is scaled to controls: 0 for no effect and ±100 for the full control effect; nearly all actives have a fitted effect of over 45% in size
Lassa entry inh – blocks Lassa virus binding to or entry into cells; Lassa virus pseudotype entry inhibition, cell reporter; Potency, µM (series often up to 37.9 µM), without a hit: top-dose activity change, negative = inhibition, hits mostly inhibitors; actives 1.2% (n = 300,000); AID 540256; calls by dose curve; tested in HEK293 cells; also: potency is read from the fitted curve at half-maximal effect; % is scaled to controls: 0 for no effect and ±100 for the full control effect; nearly all actives have a fitted effect of over 50% in size
HCV inhibitor – blocks hepatitis C virus | Huh7.5.1 HCVcc-Cre infection, luciferase reporter, 44 h | Potency, µM (top dose mostly 41.8 µM), for inactives: top-dose activity change, negative = inhibition, hits mostly inhibitors | actives 3.4% (n = 340,000) | AID 651820; active = well fitted inhibition curve with a large enough effect; inconclusive = small, poorly fitted or top-dose-only effect, or another doubt; inactive = no such curve, though single readings can be large or run the other way; also: potency is read from the fitted curve at half-maximal effect; % is scaled to controls: 0 for no effect and ±100 for the full control effect
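HCVcc-Cre virus at an moi near 0.5 was added right after compound to cells cultured 4 h from seeding (1,000 cells/well). Luciferase activity was determined 44 h later, 15 min after substrate addition at RT.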
* = called active by the depositor; [ ] = another dose, or the depositor's remark.

For Cc1occc1C(=O)N(C)CC1CCCN(CCc2ccc(Cl)cc2)C1 (stereo unspecified) the results were FMDV inh -29.4%.
`CCCCCCN1C[C@@H](n2cc(-c3ccc(F)cc3)nn2)[C@H](O)C[C@H]1c1ccccc1` gave MARV entry inh 15.8µM*.
Screening CCOc1ccc(NC(=O)CCNS(=O)(=O)c2ccc3c(c2)c(=O)n(C)c(=O)n3C)cc1 returned MARV entry inh 5.3%, Shiga inhibitor -13.7, CHX counter -3.1, FMDV inh 23.9% and Lassa entry inh -10.7%[14.3 µM].
Screening COc1ccc(NS(=O)(=O)c2ccc(N3CCOCC3)c(NC(=O)c3cccc(F)c3)c2)cc1 returned MARV entry inh inconclusive, Shiga inhibitor -9.2, CHX counter -3.2, FMDV inh 48.1%, Lassa entry inh inconclusive and HCV inhibitor -44.6%.
`COc1cccc(C(C(=O)NC2CCCC2)N(Cc2ccco2)C(=O)c2ccco2)c1OC` (stereo unspecified) gave MARV entry inh -24.9%, Shiga inhibitor 18.4, CHX counter -1.2, FMDV inh -5.6%, Lassa entry inh -0.3% and HCV inhibitor -16.5%.
COc1cc(O)c2c(c1)C(=O)c1cc(C)cc(O)c1C2=O was read as FMDV inh 1.1%.
For CCCCSc1ncc(C(=O)OCC)c(N)n1 the results were MARV entry inh inconclusive, Shiga inhibitor 67.8*, CHX counter 46.2*, FMDV inh -12.1%, Lassa entry inh inconclusive and HCV inhibitor inconclusive.
`CCOc1ccc(C(=O)CCCC(=O)c2ccc(OCC)cc2)cc1` gave CHX counter 47.1*, FMDV inh 44.8% and HCV inhibitor 7.6%.
COc1ccccc1NC(=O)CCc1nc(-c2cccs2)no1 was read as MARV entry inh 9.6%, Shiga inhibitor -5.5, CHX counter -1.3, FMDV inh 2.6%, Lassa entry inh inconclusive and HCV inhibitor -4.6%.
For CN(C)C(CNC(=O)/C=C/c1cccc(Cl)c1)c1ccccc1 (stereo unspecified) the results were MARV entry inh inconclusive, Shiga inhibitor 7.2, CHX counter 4.5, FMDV inh 10.1%, Lassa entry inh -20.1% and HCV inhibitor 11.3%.
For Cc1ccc2ccc(S(=O)(=O)n3nc(C)cc3C)cc2c1 the results were MARV entry inh 4.6%, Shiga inhibitor -4.3, CHX counter -1.4, FMDV inh 6.8%, Lassa entry inh 3.1% and HCV inhibitor -3.8%.
Screening CCCCc1nc2cc(C(=O)NCCc3c(C)n[nH]c3C)ccc2o1 returned MARV entry inh -2.4%, FMDV inh 24.6%, Lassa entry inh -7.8% and HCV inhibitor -8.9%.
`Cc1cc(C)n2nc(C(=O)NCCc3ccccc3)nc2n1` gave MARV entry inh -0.3%, Shiga inhibitor 92.4*, CHX counter 68.3*, FMDV inh 27.0%, Lassa entry inh inconclusive and HCV inhibitor 8.5%.
Cc1cc(C)cc(-n2nnc(-c3nsc(NC(=O)c4ccccc4Cl)n3)c2C)c1 was read as MARV entry inh 10.1%[46.1 µM], FMDV inh 1.3% and Lassa entry inh -22.4%[46.1 µM].
Nc1ccc2c(c1)nnn2-c1ccccc1 was read as MARV entry inh inconclusive, Shiga inhibitor 59.3, CHX counter 32.0*, FMDV inh 32.1%, Lassa entry inh inconclusive and HCV inhibitor 17.9%.
`O=C(O)CCc1ccc(S(=O)(=O)Nc2ccc(OCc3ccccc3)cc2)cc1` gave MARV entry inh inconclusive, Shiga inhibitor 44.6*, CHX counter 13.8*, FMDV inh 7.0%, Lassa entry inh -1.7%[46.1 µM] and HCV inhibitor inconclusive.
`CCC(C)N(CC(=O)Nc1cccc(C)c1C)C(=O)CCl` (stereo unspecified) gave MARV entry inh 7.1%[46.1 µM], Shiga inhibitor -2.4, CHX counter 3.8, FMDV inh 15.8µM*, Lassa entry inh 3.16µM* and HCV inhibitor 1.26µM*.
For CC(C)[C@H](NC(=O)c1ccccc1)C(=O)OCC(=O)N1CC(=O)Nc2ccccc21 the results were MARV entry inh 10.5%, Shiga inhibitor -8.1, CHX counter -2.2, FMDV inh -19.8%, Lassa entry inh -1.1% and HCV inhibitor -9.1%.
`C=CCn1c(C)csc1=Nc1ccccc1C` gave MARV entry inh 25.8%[46.1 µM], Shiga inhibitor 75.0, CHX counter 29.5*, FMDV inh 39.1%, Lassa entry inh inconclusive and HCV inhibitor 10.9%.
For O=C(CCc1nnc(CCCCc2ccccc2)o1)N1CCCC(O)C1 (stereo unspecified) the results were Shiga inhibitor 38.3, CHX counter 12.9*, FMDV inh 6.7% and HCV inhibitor -4.6%.
O=c1c2cc([N+](=O)[O-])ccc2sn1-c1ccccc1 was read as FMDV inh 52.3%.
For COc1ccccc1NC(=O)C(=O)/C=C(\O)c1ccccc1 the results were MARV entry inh inconclusive, Shiga inhibitor 63.6*, CHX counter 47.8*, FMDV inh -6.8%, Lassa entry inh -10.7% and HCV inhibitor -12.2%.
`O=C(Nc1cc(Cl)ccc1Cl)c1cc(-c2ccco2)on1` gave MARV entry inh -22.7%[46.1 µM], Shiga inhibitor 11.3, CHX counter -1.6, FMDV inh -30.6%, Lassa entry inh -3.7%[46.1 µM] and HCV inhibitor 5.4%.
For C/C(=N\NC(=O)c1nn(C)c(C)c1Br)c1cccc(NC(=O)c2ccoc2C)c1 the results were MARV entry inh -39.3%, Shiga inhibitor 24.0*, CHX counter 46.1*, FMDV inh 26.1%, Lassa entry inh 11.3% and HCV inhibitor inconclusive.
CCOC(=O)C1=C(CN2CCN(CC)CC2)NC(=O)NC1c1ccc(Cl)cc1 (stereo unspecified) was read as MARV entry inh inconclusive, FMDV inh 0.0% and Lassa entry inh -2.8%[46.1 µM].
For CC1CN(C(=O)c2ccccc2Oc2ccccc2)CC(C)O1 (stereo unspecified) the results were Shiga inhibitor -7.8, CHX counter -3.0, FMDV inh 10.5% and HCV inhibitor 13.9%.
For C#CCNC(=O)C1=C[C@@H](c2ccc(Br)cc2)C[C@@H](OCCCCO)O1 the results were Shiga inhibitor 35.4*, CHX counter 13.3*, FMDV inh -5.3% and HCV inhibitor -19.9%.
For COC(=O)C1=C(C)N(Cc2ccccc2)C(=S)NC1c1cccc(C(F)(F)F)c1 (stereo unspecified) the results were MARV entry inh -34.6%[14.2 µM].
CCOc1ccc(NC(=S)Nc2ccc3nsnc3c2)cc1 was read as MARV entry inh -33.8%, Shiga inhibitor 56.5*, CHX counter 33.2*, FMDV inh 30.5%, Lassa entry inh 0.6% and HCV inhibitor inconclusive.
For C[C@H](CO)N1C[C@H](C)[C@@H](CN(C)S(=O)(=O)c2ccc(F)cc2)Oc2c(NC(=O)Cc3ccccc3)cccc2C1=O the results were FMDV inh 0.7% and HCV inhibitor inconclusive.
O=C(/C=C/c1ccc[nH]1)c1ccccc1 was read as MARV entry inh 7.7%[46.1 µM], Shiga inhibitor 68.1*, CHX counter 36.6*, FMDV inh 42.1%, Lassa entry inh -25.1% and HCV inhibitor 1.4%.
`CCCCNC(=S)NNC(=O)c1sccc1C` gave MARV entry inh -2.6%, Shiga inhibitor -12.3, CHX counter 9.5, FMDV inh 54.4%, Lassa entry inh 4.1% and HCV inhibitor 13.6%.

Screening data deposited in PubChem by National Center for Advancing Translational Sciences (NCATS).
